Source: the supplement of paper PMC3334620
Over roughly 33,000 sequences, “E-score (-0.5 to 0.5)” has its median near -0.017; the highest 2% begin near 0.3. Shown is part of a subset that was picked to be rich in the highest values.

These sequences were tested against T1, Sut1 (UniProt P53032) (assay: PBM E-score (8-mer binding enrichment) (E-score (-0.5 to 0.5)); higher = stronger / more preferred TF binding). Details: protein concentration: 200 nM; construct: GST-full length.
T1 sequence: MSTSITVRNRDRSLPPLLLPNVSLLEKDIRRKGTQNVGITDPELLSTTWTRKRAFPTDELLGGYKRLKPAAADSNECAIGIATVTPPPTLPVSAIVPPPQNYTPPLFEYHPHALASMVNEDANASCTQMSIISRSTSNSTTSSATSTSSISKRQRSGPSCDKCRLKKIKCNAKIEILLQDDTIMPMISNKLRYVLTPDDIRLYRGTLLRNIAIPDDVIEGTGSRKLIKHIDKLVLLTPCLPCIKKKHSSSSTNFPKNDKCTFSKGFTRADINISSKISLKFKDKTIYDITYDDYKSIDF
Method: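 Universal 'all 10-mer' protein binding microarrays (Agilent AMADID 015681) probed with GST-tagged S. cerevisiae TFs (full-length or DBD) made by in vitro transcription/translation (PURExpress), about 100-200 nM. Bound TF was detected with fluorescent anti-GST. Each ungapped 8-mer (which stands for itself and its reverse complement) is scored by the PBM enrichment score (E-score), a modified Wilcoxon-Mann-Whitney statistic from -0.5 to +0.5, computed with the Universal PBM Analysis Suite. Scale: above 0.35 generally sequence-specific binding.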

Sequence	PBM E-score
ATTTCCGG	0.325
ATACGGAG	0.362
TATGCTGA	0.175
ATCATACG	0.157
CTTACTCA	-0.0535
AGTCGGAC	0.337
GCCCCGAA	0.184
GGCTGACC	-0.205
TGTTATAA	0.299
CCAAATCC	0.0309
AATTTACC	0.143
ATCTCCGC	0.399
GAACCGGA	0.32
CGTACGAG	-0.098
AGTACTCC	0.325
GAAAGAAA	0.294
ACCGGATA	0.0607
AGTCGGAT	0.173
GAGGCATA	0.0426
GCGACTAA	-0.0293
AGGAGTAA	0.0575
AACCCCGA	0.447
ATATAAAT	0.325
GATTCGGA	0.385
ATAAATAC	0.275

Sequence	PBM E-score
CAGTTGTA	0.00162
GCTCGATA	-0.105
CTCCGATA	0.432
GAATTTAC	0.0497
ACGTGGTG	-0.133
AGGATAAT	0.113
AGGCTGTG	-0.0562
CGGAATAC	0.325
ACCTTGCT	-0.0591
AGAGGGGG	-0.322
CCCGGAGG	0.0148
ACTCCGCT	0.452
CTCGCCTA	-0.0978
CAGGCCTA	-0.108
AGACCAAA	0.026
CTCTGAGA	-0.0987
ACCTTTGG	-0.287
ATGTTATG	0.211
ATATATAG	0.329
ATCGGACA	0.257
AGTACTCA	0.0483
CAGTCGAC	-0.0872
TAAATAGA	0.0796
TCTCTAAA	0.107
CTTAGTCC	0.113

Sequence	PBM E-score
CATATATG	0.0281
ACGGACTA	0.431
AGTCCGAC	0.477
ATATATAC	0.31
AGGACCTC	-0.0609
TTATATAA	0.358
ACCTGTGG	-0.141
CTAGGTGA	-0.168
CTGGATTA	0.0735
GACCGGAA	0.179
CTAATTTC	0.299
ATGTCCCG	0.0332
AGCTCTAC	-0.325
GAGAAGGA	-0.0992
TAACCGTA	-0.0185
CCCTACCG	-0.233
CAGTTGAA	-0.00817
ATATAGGA	0.0279
ACGCCTCG	-0.115
ATTAAAGA	0.311
TCTAATAA	0.173
ACACTGGT	-0.102
AGGGGTTA	-0.273
GGTCGAAA	-0.14
CGAGTATA	0.0489

Sequence	PBM E-score
ACCCCGAT	0.342
TCCATAGA	0.00973
GGAGTCTA	0.182
AACTCGGT	0.0362
CGAAGTCC	0.378
CGTACTCA	0.0162
AGCCACCT	-0.248
AGATTCAT	0.0265
ACTCCCGG	0.174
ATGGACTA	-0.0502
GAGCTATC	-0.0645
GGCAGAAA	0.0918
CAGTTTTA	0.0952
CAAACAAA	0.161
GAAAAATA	0.306
ACTTCAAG	0.0849
CCCGGAAA	0.234
AGGGGGTA	-0.323
CGTCCGCC	-0.124
ACCGGACG	0.114
CGATGTCC	0.164
CAGTTGGC	-0.162
AGAAATTA	0.335
CAACGGAC	0.291
AGATCGGA	0.348

Sequence	PBM E-score
AGAAAAAG	0.138
CTGCGGAA	-0.0948
TGAACCCA	-0.00171
CTAACGAA	-0.0566
AATTCGGC	-0.0483
CTCACAGC	-0.051
AAATGATG	0.16
AGCCAAAT	0.14
ATTATTCA	0.289
AGCCCGTG	-0.224
GATAACAA	0.205
TCCCGGAA	0.228
CAATGGGG	-0.163
AGACTTCA	-0.0862
ACTATATA	0.308
CTCCCGGA	0.232
AGAACCTC	-0.0985
CGGAGAAA	0.391
GCGGCCCA	0.00935
AATAAGGG	-0.0871
TAGTTAGA	0.169
AGCTCAAG	-0.092
TAACCGGA	0.332
ATTCCGGG	0.295
ACTACAAA	0.302

Sequence	PBM E-score
CAGGTCAC	-0.398
CCCCGGAA	0.216
ACTCGGCG	0.0415
ATGATTTC	0.299
GAACAGTC	0.0217
GGACTTAC	0.352
AGGCTCCA	-0.178
ATGATTTA	0.222
GGTTAATA	0.163
CGATTTAA	0.242
ATTAGACC	-0.183
AGGAGCGA	-0.00713
CTCCGCGC	0.327
CCGACCCA	0.0491
GAGCTGAA	0.01
CGATTAAA	0.237
GCCCATGA	-0.222
AATCCGGA	0.368
CATCTCCA	-0.036
GTCGGATA	0.143
CTATTAAA	0.0826
CTACGGAG	0.381
CCTCCGGC	0.106
TTCCGAAA	0.291
ACTGCTTA	0.0551

Sequence	PBM E-score
ATCTTTCG	-0.00103
AACTCGCT	0.0435
AATCGGAC	0.338
AAACAAAC	0.165
CACCGTTA	0.0406
CAAGGAGA	0.0606
GGTAATAA	0.188
CGTCAACG	0.0766
AAGATTCA	0.137
CAGTCAAA	0.0987
AATATATT	0.31
ATATGCAG	-0.134
TGAAAGCA	0.148
AAAACTGA	0.12
CAAATTCA	0.0268
CCGGGCCG	0.155
ATTTATCA	0.229
ATTGAATC	0.00919
GATTCCGA	0.337
GGCCAGCA	-0.168
CGGCTTTA	0.0621
AGGTCTTC	-0.256
ATTTTTAA	0.249
GCCGGACA	0.273
CAGCCTGA	-0.275

Sequence	PBM E-score
AAATAATC	0.235
TACTCCAA	-0.0372
AGAATTGG	0.13
AAATAATG	0.297
CTTTCGTA	0.0877
CCATTCGG	0.00649
AAATATGC	0.054
CCCCGGCC	-0.173
AACTTATG	0.0687
AGCGCACC	-0.0534
ACGGGTGA	-0.0761
CTATATAC	0.287
CTCTCCGC	0.18
AGTGATTA	0.0842
GCTACTCC	0.3
ATACGGAA	0.348
CTTTTATC	0.26
ATCTCCGG	0.478
AAATAAAG	0.224
AACGGAGT	0.478
CGGAGTGC	0.468
CCGGAGCG	0.234
CTGAATTC	-0.102
ATACAATC	0.236
GCTCCGAC	0.267

Sequence	PBM E-score
AATCACAT	0.139
AGTCCGCA	0.441
AGCAAATG	-0.0134
ACCTGTTC	-0.081
TTATTAAA	0.273
AGGAGAAG	-0.165
GATACAAA	0.112
CCCCGAAA	0.301
AAATAATA	0.311
TGTGTAAA	0.194
CCTCCGCC	-0.221
ACCCCGAC	0.273
GCCCGGGC	-0.0214
TCCCCGGA	0.364
AATTGGAT	0.131
ATCCGAAT	0.32
ATCCCAAT	0.0805
CGTCGGAA	0.196
CGTCAAGA	-0.239
CCTAACCA	0.0768
ACGGAGCC	0.219
AAACAGTC	-0.179
ATCGATCA	0.0202
CTATATAG	0.0328
CAGGAGTA	-0.157

Sequence	PBM E-score
GCGACTTA	-0.106
AGGGGCGG	-0.158
GGGAGTGA	-0.0284
CAGCCCGA	-0.211
CTCAAGCC	-0.126
AATTTTAT	0.317
ACTGTCAA	-0.099
ATATAGAG	0.0735
AGTTTATA	0.335
ACCTCCGC	-0.104
AGCGGACC	0.00064
CCTCCGCG	-0.0947
TATCCGGA	0.39
ATCATACA	0.314
GCCCGCGA	-0.0595
CTCAGCGA	-0.204
AACTTAAG	0.132
GAAACTTA	0.307
AGGACTAC	-0.118
GCGATCCA	-0.121
AAACCGGC	0.0626
CAACCGGG	-0.129
AATTCTGG	-0.0608
CTAGGAGC	-0.306
AAAACTTG	0.143

Sequence	PBM E-score
GATCGGAC	0.367
AGATGGCA	0.0507
AAGCCTAG	-0.183
GCAGTAAC	-0.144
AAGACTAA	0.0716
AGTTATAA	0.155
AGTGTGGA	0.0491
CAATCTCA	-0.0455
GTGCGGAA	0.0942
GGGAGAAC	-0.0542
GACTAATA	0.196
CATACGGC	-0.156
CAATTCAA	0.0614
GACGCCTC	-0.125
ACGCGGAT	0.0724
CCTCGGAG	0.446
GCCGAAAA	0.263
GACTACGA	0.0667
GGTGCAAA	0.0509
GGGCGTGA	-0.182
GGAGTAAA	0.333
ACTTGGGG	-0.203
GGCTGGAC	-0.278
CCAACCCG	-0.172
ATGGAGTG	-0.0878

Sequence	PBM E-score
GGAAATAA	0.24
GCGGAGCA	0.152
AGGACTGC	-0.334
CAAATCGG	0.0756
ATGCCCCC	-0.387
AGATATAT	0.301
ATTGTCCG	0.359
CGTAGCAG	-0.128
AGGAATTA	0.137
ATCTCGGG	0.0127
GGCGAGCC	-0.157
ATGTTGAA	0.131
GTCCCGCA	-0.159
AATTCCGT	0.317
TTCCGCAA	0.166
CGGTCGGA	0.211
GCGCCAGA	-0.088
AAATGATT	0.311
CATCGGTC	-0.106
CGCAGCTA	-0.0718
CGTTGCAG	-0.136
ATTGAATA	0.315
TCCGGACA	0.415
AGTTAAGA	0.0414
ATGCACGG	-0.114

Sequence	PBM E-score
ACGCACTA	-0.0472
CGCCGGAA	0.132
GTAATAAA	0.284
GAAGATTA	0.109
ATAACTCG	0.149
ATATACTC	0.197
GAAAGTCC	0.326
AATATTAA	0.263
AGTTAATC	0.16
GCGACCGC	-0.23
GTCGCGCA	0.0446
GCTCCGCC	0.0486
CAGACTGC	-0.135
GATTATTA	0.229
ATTAAGAC	0.123
ACACCGGC	0.0168
GTTATAAC	-0.0927
GAGTCCGA	0.476
TCATATAA	0.121
AGCAAATC	0.142
CGGAATAA	0.306
CGGATCAA	0.16
GGATCAGA	-0.0639
ACTGCAAG	-0.0394
CATTTCAA	0.275

Sequence	PBM E-score
CGCATAAG	-0.0216
GTAATTTA	0.221
ATAATTTC	0.242
GGAGCGAA	0.0455
AGGCCGGA	0.279
GTTCGGAA	0.289
CGAGTTAC	0.0146
ACTCCGTC	0.48
ACGGTCGA	-0.135
TTCCGGAA	0.395
TGATTTAA	0.3
CTCTATAA	0.186
AGAACCTG	-0.0844
AAACCTTA	0.203
AGTTAAAG	0.0654
CCACAAAA	0.0574
AGAGCGGA	0.318
CCACACGG	-0.0635
CCCAAAAG	-0.0557
CCCGGAGC	0.406
AGACGGAT	0.0639
